Reference: PubChem BioAssay (NCATS)
Where “and” joins values, the source holds several entries; their conditions need not be identical. Equal values may be shown once. Records with an inconclusive call do not appear. A structure can be active in one record and inactive in another. Values without a mark were called inactive. Calls of active or inactive are those of the source. The call rests on the fitted dose curve; in most records, active means well fitted inhibition curve with a large enough effect; inconclusive means small, poorly fitted or top-dose-only effect; inactive means flat fitted curve, though single readings scatter.

system: KB-3-1; assay: Cytotoxic Profiling of Annotated Libraries Using Quantitative High-Throughput Screening (AID 1296008); conditions: Five cell lines viability, CellTiter-Glo ATP luminescence, 48-72 h; max response: stronger effect = lower value; further: nearly all actives have a fitted effect of over 60% in size
How it was run: (§1)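 Cytotoxicity was measured as CellTiter-Glo ATP luminescence, read after 10 min at room temperature. Compound treatment of the cells lasted 48 or 72 hr at 37 degrees Celsius in a qHTS format.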
On the % scale 0 is the no-effect control and ±100 the full control effect; potency means the concentration at half of the fitted maximal effect.

Compound | max response | Potency | outcome
COc1cccc2c(NCc3ccccc3)nc(-n3c(N)nc4ccccc43)nc12 | -11.5% | – | –
COC(=O)[C@]12CCC(C)(C)C[C@@H]1[C@@H]1C(=O)C=C3[C@@]4(C)C=C(C#N)C(=O)C(C)(C)[C@@H]4CC[C@@]3(C)[C@]1(C)CC2 | – | 1.18 µM (active) | –
OCc1ccc(-c2ccc(-c3ccc(CO)s3)o2)s1 | -70.8% | 2.82 µM (active) | –
CCCCCCCCCC(=O)N[C@@H](Cc1c[nH]c2ccccc12)C(=O)N[C@H](CC(N)=O)C(=O)N[C@@H](CC(=O)O)C(=O)N[C@@H]1C(=O)NCC(=O)N[C@@H](CCCN)C(=O)N[C@@H](CC(=O)O)C(=O)N[C@H](C)C(=O)N[C@@H](CC(=O)O)C(=O)NCC(=O)N[C@H](CO)C(=O)N[C@@H]([C@@H](C)CC(=O)O)C(=O)N[C@@H](CC(=O)c2ccccc2N)C(=O)O[C@@H]1C | – | – | inactive
COc1c(OCCCN2CCOCC2)ccc2c3n(c(=NC(=O)c4cnc(N)nc4)nc12)CCN3 | – | 0.0944 µM (active) | –
CCC1=C[C@@H]2CN(C1)Cc1c([nH]c3ccccc13)[C@@](C(=O)OC)(c1cc3c(cc1OC)N(C)[C@@H]1[C@@](O)(C(=O)OC)[C@H](OC(C)=O)[C@]4(CC)C=CCN5CC[C@]31[C@@H]54)C2 | – | 0.0166 µM (active) | –
Nc1ccc(C(=O)c2cc3c(ccc4ccccc43)[nH]2)cc1 | – | 4.18 µM (active) | –
c1cc(-c2cnn3cc(-c4ccc(OCCN5CCCCC5)cc4)cnc23)ccn1 | – | 3.72 µM (active) | –
CC(C)=CCCC(C)=CCCC(C)=CCSc1ccccc1C(=O)O | – | 4.69 µM (active) | –
O=C(O)c1ccc2c(c1)nc(Nc1cccc(Cl)c1)c1ccncc12 | 6.46% | 20.6 µM (active) | –
Cc1cc(C(=O)N2CCN(c3cccc(Cl)c3)CC2)n(-c2ccccc2)n1 | – | 833 nM (active) and 1.64 µM (active) | –
Cc1[nH]c2ccccc2c1CCNCc1ccc(C=CC(=O)NO)cc1 | – | 0.148 µM (active) | –
O=C(c1ccc(Nc2nccc(-c3cc4ccccc4s3)n2)cc1)N1CCC(N2CCCC2)CC1 | – | 9.35 µM (active) | –
O=C(Nc1ncc(-c2cc(C(F)F)nn2-c2c(Cl)cccc2Cl)s1)C1CC1 | – | 590 nM (active) and 820 nM (active) | –
O=c1[nH]c(=O)n(C2CCCO2)cc1F (stereo not drawn) | – | – | inactive
O=C(O)C1(Cc2cccc(Nc3nccs3)n2)CCC(Oc2cccc(Cl)c2F)CC1 (stereo not drawn) | – | 2.35 µM (active) | –
O=C(O)[C@H](Cc1c[nH]c2ccccc12)N1C(=O)c2ccccc2C1=O | 3.99% | – | –
N#CCNC(=O)c1ccc(-c2ccnc(Nc3ccc(N4CCOCC4)cc3)n2)cc1 | – | 11.8 µM (active) and 18.4 µM (active) | –
C[C@@]12O[C@@H](C[C@]1(O)CO)n1c3ccccc3c3c4c(c5c6ccccc6n2c5c31)CNC4=O | – | 0.372 µM (active) | –
Cn1c2ccccc2c2c3c(c4c5ccccc5n(CCC#N)c4c21)CNC3=O | 4.23% and -14.5% | – | –
NC(=O)c1cccc2cn(-c3ccc([C@@H]4CCCNC4)cc3)nc12 | -3.07% and -13.7% | – | –
Nc1ccccc1NC(=O)c1ccc(CNc2nccc(-c3cccnc3)n2)cc1 | – | 1.87 µM (active) and 2.06 µM (active) | –
CC(C)(C)c1cc(NC(=O)Nc2ccc(-c3cn4c(n3)sc3cc(OCCN5CCOCC5)ccc34)cc2)no1 | 4.76% and -14.7% | – | –
CN1CCC(CNc2ccc3ncc(-c4cccc(OC(F)(F)F)c4)n3n2)CC1 | – | 20.9 µM (active) | –
CC1(C)OC2=C(C(=O)c3ccccc3C2=O)[C@H](NCc2ccccc2)[C@H]1O | – | 9.35 µM (active) | –

system: NIH3T3; assay: as above; conditions: Five cell lines viability, CellTiter-Glo ATP luminescence, 48-72 h; max response: stronger effect = lower value
How it was run: as §1

Compound | Potency | max response | outcome
COc1cccc2c(NCc3ccccc3)nc(-n3c(N)nc4ccccc43)nc12 | 10.5 µM (active) | – | –
OCc1ccc(-c2ccc(-c3ccc(CO)s3)o2)s1 | – | -23.8% | –
CCCCCCCCCC(=O)N[C@@H](Cc1c[nH]c2ccccc12)C(=O)N[C@H](CC(N)=O)C(=O)N[C@@H](CC(=O)O)C(=O)N[C@@H]1C(=O)NCC(=O)N[C@@H](CCCN)C(=O)N[C@@H](CC(=O)O)C(=O)N[C@H](C)C(=O)N[C@@H](CC(=O)O)C(=O)NCC(=O)N[C@H](CO)C(=O)N[C@@H]([C@@H](C)CC(=O)O)C(=O)N[C@@H](CC(=O)c2ccccc2N)C(=O)O[C@@H]1C | – | -13.2% | inactive
COc1c(OCCCN2CCOCC2)ccc2c3n(c(=NC(=O)c4cnc(N)nc4)nc12)CCN3 | 2.88 µM (active) and 59.6 nM (active) | – | –
CC(C)(O)c1cc2nc(-c3cnc(N)nc3)nc(N3CCOCC3)c2s1 | 0.418 µM (active) | – | –
c1cc(-c2cnn3cc(-c4ccc(OCCN5CCCCC5)cc4)cnc23)ccn1 | 0.372 µM (active) | – | –
CC(C)=CCCC(C)=CCCC(C)=CCSc1ccccc1C(=O)O | 14.8 µM (active) | – | –
O=C(O)c1ccc2c(c1)nc(Nc1cccc(Cl)c1)c1ccncc12 | – | – | inactive
COC(=O)C[C@](O)(CCCC(C)(C)O)C(=O)O[C@@H]1C(OC)=C[C@]23CCCN2CCc2cc4c(cc2[C@H]13)OCO4 | – | 2.2% | –
Cc1[nH]c2ccccc2c1CCNCc1ccc(C=CC(=O)NO)cc1 | 0.743 µM (active) | – | –
CC(C)C[C@H](NC(=O)CNC(=O)c1cc(Cl)ccc1Cl)B(O)O | 0.662 µM (active) | – | –
O=C(c1ccc(Nc2nccc(-c3cc4ccccc4s3)n2)cc1)N1CCC(N2CCCC2)CC1 | 26.4 µM (active) and 23.1 µM (active) | – | –
O=C(Nc1ncc(-c2cc(C(F)F)nn2-c2c(Cl)cccc2Cl)s1)C1CC1 | 1.18 µM (active) and 1.46 µM (active) | – | –
O=C(O)[C@H](Cc1c[nH]c2ccccc12)N1C(=O)c2ccccc2C1=O | – | 4.64% | –
CN(C)CCCN=c1c2ccccc2n(C)c2[nH]c(=O)n(C)c(=O)c12 | 23.5 µM (active) | – | –
CCN(CC)CCNC(=O)c1ccc2nc(-c3ccccc3)c(-c3ccc(CN4CCC(n5c(=O)[nH]c6ccccc65)CC4)cc3)nc2c1 | 10.5 µM (active) | – | –
O=C(NC1CCNCC1)c1[nH]ncc1NC(=O)c1c(Cl)cccc1Cl | 13.2 µM (active) | – | –
COc1cc(C)c(Sc2cnc(NC(=O)c3ccc(CNC(C)C(C)C)cc3)s2)cc1C(=O)N1CCN(C(C)=O)CC1 (stereo not drawn) | 13.2 µM (active) and 13 µM (active) | – | –
CS(=O)(=O)N1CCN(Cc2cc3nc(-c4cccc5[nH]ncc45)nc(N4CCOCC4)c3s2)CC1 | 296 nM (active) and 1.3 µM (active) | – | –
N#CCNC(=O)c1ccc(-c2ccnc(Nc3ccc(N4CCOCC4)cc3)n2)cc1 | 5.26 µM (active) and 4.11 µM (active) | – | –
C[C@@]12O[C@@H](C[C@]1(O)CO)n1c3ccccc3c3c4c(c5c6ccccc6n2c5c31)CNC4=O | 1.87 µM (active) | – | –
Cn1c2ccccc2c2c3c(c4c5ccccc5n(CCC#N)c4c21)CNC3=O | 10.5 µM (active) | -14.2% | –
Cn1cc(-c2ccncc2)c(-c2ccc(OCc3ccc4ccccc4n3)cc2)n1 | – | -27.9% and -28% | –
NC(=O)c1cccc2cn(-c3ccc([C@@H]4CCCNC4)cc3)nc12 | – | -38.6% and -0.532% | –
CC(C)(C)c1cc(NC(=O)Nc2ccc(-c3cn4c(n3)sc3cc(OCCN5CCOCC5)ccc34)cc2)no1 | – | -25.4% | inactive
CC(C)c1cc(-c2n[nH]c(=O)n2-c2ccc3c(ccn3C)c2)c(O)cc1O | 105 nM (active) and 116 nM (active) | – | –
CCN1CCN(CC(=O)Nc2ccc(-c3cccc4c(=O)cc(N5CCOCC5)oc34)c3sc4ccccc4c23)CC1 | 1.05 µM (active) | – | –
CC1(C)OC2=C(C(=O)c3ccccc3C2=O)[C@H](NCc2ccccc2)[C@H]1O | 11.8 µM (active) | – | –
